Test [1] can be described thus: compounds binding Alexa647 anti-His antibody – biochemical, small-molecule microarray, 635 nm fluorescence, artefact control for SMM control protein annotation, primary screen (AID 1128).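 Further: score merges feature fluorescence with signal-to-noise for each printed compound spot.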 Conditions: higher = more signal.
Test [2] relates to Human papillomavirus type 1a E7 protein (residues 1-88). The experiment in a line: HPV1a E7 small-molecule binders, primary screen, biochemical, small-molecule microarray, residues 1-88, 635 nm (AID 1129). Conditions: small-molecule microarray binding, fluorescence 635 nm; higher = more signal.
Test [3] has as its target Focal adhesion kinase 1 (Homo sapiens) (UniProt Q05397). Nature of the test: PTK2 protein binding on printed compound slides – biochemical, small-molecule microarray, 635/667 nm fluorescence, BSA, DTT, primary screen (AID 1130).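 Further: composite of spot emission at 667 nm and signal to noise over triplicate slides.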 The settings on record: 635 nm fluorescence, higher = more signal.
Test [4] concerns Fibrinogen (Alexa647-labelled). Nature of the test: Alexa647-fibrinogen binding to printed small molecules – biochemical, small-molecule microarray, 635/667 nm fluorescence, artefact control for SMM control-protein annotation, profiling panel (AID 1131).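 Further: z-score merges 667 nm fluorescence with per-spot signal-to-noise over triplicate slides.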 The settings on record: fibrinogen-A647 binding fluorescence, higher = more signal.
Test [5] has as its target Follistatin (Homo sapiens) (UniProt P19883). The experiment in a line: FST protein binding to printed compounds – biochemical, small-molecule microarray, 635/667 nm fluorescence, primary screen (AID 1132). Conditions: 635 nm fluorescence, higher = more signal.
Test [6] has as its target Fibroblast growth factor 2 (Homo sapiens) (UniProt P09038). Nature of the test: basic fibroblast growth factor binding to printed compounds – biochemical, small-molecule microarray, 635/667 nm fluorescence, primary screen (AID 1133). The settings on record: FGF2, fluorescence 635/667, higher = more signal.
The nature of test [7]: JC-1 mitochondrial potential readout, lung cancer cells – cell-based, A549, JC-1 fluorescence, basal, 24 h, 100 nL, profiling panel (AID 1138).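 Further: A549 lung adenocarcinoma cells under basal conditions with no added stimulus; test concentration not given here.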 The settings on record: higher = more signal.
Another test deals with Lefty1. Nature of the test: Lefty1 protein binding to printed compounds – biochemical, small-molecule microarray, 635/667 nm fluorescence, primary screen (AID 1139). The settings on record: fluorescence 635/667, higher = more signal.
For test [8], the system named is wheat germ agglutinin (Triticum aestivum), Alexa647-labelled. The experiment in a line: Alexa647-WGA lectin binding to printed small molecules – biochemical, small-molecule microarray, 635/667 nm fluorescence, artefact control for SMM control-protein annotation, profiling panel (AID 1140).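 Further: score merges 667 nm feature emission with signal to noise over triplicate slides.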 The settings on record: WGA-A647 binding, 635 nm fluorescence, higher = more signal.

For test [9], the target named is Luciferin 4-monooxygenase (Photinus pyralis) (UniProt P08659). Nature of the test: inhibition of purified Photinus pyralis luciferase – biochemical, luminescence, purified enzyme, 2006 set, primary screen (AID 1141).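 Further: cell-free assay with purified firefly luciferase at 100 ng per well in PBS; test concentration not given here.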 The settings on record: purified firefly luciferase, SteadyGlo luminescence, 30 min; higher = more signal, called active from +8 up or from −8 down.
The subject of test [10] is Wnt5a (protein binding on small-molecule microarray). The experiment in a line: small molecules binding Wnt5a protein – biophysical, small-molecule microarray, 635/667 nm fluorescence, primary screen (AID 1142).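 Further: fluorescence read at 667 nm with signal to noise per printed feature.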 Conditions: 635 nm fluorescence, higher = more signal.
Test [11] in a line: ATP-based viability of Huh7 replicon cells – cell-based, CellTiter-Glo luminescence, basal, 48 h, cytotoxicity control for HCV replication inhibitor project, primary screen (AID 1143).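 Further: Huh7 hepatoma cells carrying a hepatitis C replication reporter with no stimulus; test concentration not given here.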 The settings on record: higher = more signal, called active from +8 up or from −8 down.
Test [12] in a line: Pseudomonas biofilm growth suppression – PAO1 strain, BacTiter-Glo luminescence, LB-PBS, primary screen (AID 1144). The settings on record: P. aeruginosa PAO1 biofilm, 12 h, higher = more signal.
Test [13] can be described thus: basal CRE-LacZ reporter activity in PC12 – cell-based, unstimulated, primary screen (AID 1145). The settings on record: no forskolin, luminescence, 4.5 h, higher = more signal, called active from +8 up or from −8 down.
Test [14] can be described thus: forskolin-driven CRE-LacZ activity in PC12 – cell-based, CRE-LacZ reporter, forskolin-stimulated, primary screen (AID 1146).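 Further: PC12 cells with 6xCRE LacZ reporter stimulated by forskolin 10 µM; beta-galactosidase reporter signal reflecting CREB driven transcription.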 Conditions: luminescence, 4.5 h, higher = more signal, called active from +8 up or from −8 down.
The target in test [15] is Streptavidin (Streptomyces avidinii) (UniProt P22629). The experiment in a line: compounds binding control protein streptavidin – biophysical, small-molecule microarray, 635/667 nm fluorescence, artefact control for SMM compound annotation, primary screen (AID 1147).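 Further: signal reflects streptavidin binding to arrayed compounds as a control protein.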 Conditions: higher = more signal.
A short description of test [16]: probe aInhba binding on compound microarray – biochemical, small-molecule microarray, 635/667 nm fluorescence, primary screen (AID 1148).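 Further: score merges 667nm spot fluorescence with signal-to-noise for antibody binding to printed compounds.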 The settings on record: higher = more signal.
The target of test [17] is Torsin-1A (Homo sapiens) (UniProt O14656). The experiment in a line: TOR1A wild-type binding on microarray – cell lysate, small-molecule microarray, lysate, 635/667 nm, primary screen (AID 1149). The settings on record: COS7 hTOR1A-WT lysate, 635 nm fluorescence, higher = more signal.
Test [18] shares this target. The experiment in a line: torsin A mutant lysate binding on microarrays – cell lysate, small-molecule microarray, COS7 lysate, 635/667 nm fluorescence, primary screen (AID 1150).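 Further: score pools 667 nm emission and signal to noise measuring lysate protein binding.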 The settings on record: COS7 hTOR1A mutant lysate, 635 nm fluorescence, higher = more signal.
Test [19] relates to Sonic hedgehog protein (Shh). The experiment in a line: Sonic hedgehog microarray binding compounds – biochemical, small-molecule microarray, 635/667 nm fluorescence, primary screen (AID 1151).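 Further: Shh protein binding to compounds spotted on small-molecule microarray slides; score combines spot fluorescence intensity with signal-to-noise across triplicate slides.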 Conditions: 635 nm fluorescence, higher = more signal.

The source made the active and inactive calls. Unless noted, how the calls were made is not given here.

Sequence of Follistatin (Homo sapiens) (P19883 whole entry, looked up): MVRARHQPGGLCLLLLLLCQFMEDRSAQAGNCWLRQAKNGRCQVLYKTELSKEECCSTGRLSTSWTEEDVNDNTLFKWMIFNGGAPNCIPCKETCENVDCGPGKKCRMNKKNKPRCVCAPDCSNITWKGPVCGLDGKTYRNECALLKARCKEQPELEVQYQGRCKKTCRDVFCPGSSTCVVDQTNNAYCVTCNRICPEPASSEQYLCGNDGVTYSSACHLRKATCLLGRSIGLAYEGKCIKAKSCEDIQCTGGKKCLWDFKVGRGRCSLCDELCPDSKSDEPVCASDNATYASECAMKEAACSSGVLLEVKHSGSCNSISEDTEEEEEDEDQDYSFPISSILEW
Sequence of Streptavidin (Streptomyces avidinii) (P22629 whole entry, looked up): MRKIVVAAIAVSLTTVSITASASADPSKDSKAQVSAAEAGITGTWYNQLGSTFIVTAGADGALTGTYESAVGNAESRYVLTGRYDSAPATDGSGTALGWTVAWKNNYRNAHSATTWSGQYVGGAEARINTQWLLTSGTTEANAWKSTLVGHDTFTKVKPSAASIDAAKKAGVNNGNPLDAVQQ
Sequence of Torsin-1A (Homo sapiens) (O14656 whole entry, looked up): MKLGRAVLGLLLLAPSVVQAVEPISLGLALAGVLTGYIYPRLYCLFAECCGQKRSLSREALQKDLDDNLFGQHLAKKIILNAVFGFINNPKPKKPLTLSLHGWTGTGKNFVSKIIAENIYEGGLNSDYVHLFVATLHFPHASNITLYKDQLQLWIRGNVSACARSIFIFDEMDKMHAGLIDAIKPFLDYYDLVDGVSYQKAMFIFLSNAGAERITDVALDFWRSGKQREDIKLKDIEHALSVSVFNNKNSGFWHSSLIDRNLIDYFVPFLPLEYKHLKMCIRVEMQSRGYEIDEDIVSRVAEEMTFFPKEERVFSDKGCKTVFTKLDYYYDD
Sequence of Luciferin 4-monooxygenase (Photinus pyralis) (P08659 whole entry, looked up): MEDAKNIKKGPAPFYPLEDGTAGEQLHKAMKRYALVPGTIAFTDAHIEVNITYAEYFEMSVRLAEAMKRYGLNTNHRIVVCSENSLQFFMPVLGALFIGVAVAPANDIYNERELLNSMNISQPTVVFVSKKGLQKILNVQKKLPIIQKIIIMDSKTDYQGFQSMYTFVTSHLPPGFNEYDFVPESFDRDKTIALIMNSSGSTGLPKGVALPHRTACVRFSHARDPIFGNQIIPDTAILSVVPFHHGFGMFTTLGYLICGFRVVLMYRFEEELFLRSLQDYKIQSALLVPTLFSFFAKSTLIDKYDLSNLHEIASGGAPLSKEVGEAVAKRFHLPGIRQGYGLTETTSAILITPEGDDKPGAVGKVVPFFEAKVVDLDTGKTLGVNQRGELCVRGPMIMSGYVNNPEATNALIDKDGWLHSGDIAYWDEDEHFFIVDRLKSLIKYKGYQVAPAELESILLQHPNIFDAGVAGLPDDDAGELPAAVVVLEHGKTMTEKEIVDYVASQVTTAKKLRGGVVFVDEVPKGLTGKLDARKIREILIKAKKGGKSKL
Sequence of Focal adhesion kinase 1 (Homo sapiens) (Q05397 whole entry, looked up): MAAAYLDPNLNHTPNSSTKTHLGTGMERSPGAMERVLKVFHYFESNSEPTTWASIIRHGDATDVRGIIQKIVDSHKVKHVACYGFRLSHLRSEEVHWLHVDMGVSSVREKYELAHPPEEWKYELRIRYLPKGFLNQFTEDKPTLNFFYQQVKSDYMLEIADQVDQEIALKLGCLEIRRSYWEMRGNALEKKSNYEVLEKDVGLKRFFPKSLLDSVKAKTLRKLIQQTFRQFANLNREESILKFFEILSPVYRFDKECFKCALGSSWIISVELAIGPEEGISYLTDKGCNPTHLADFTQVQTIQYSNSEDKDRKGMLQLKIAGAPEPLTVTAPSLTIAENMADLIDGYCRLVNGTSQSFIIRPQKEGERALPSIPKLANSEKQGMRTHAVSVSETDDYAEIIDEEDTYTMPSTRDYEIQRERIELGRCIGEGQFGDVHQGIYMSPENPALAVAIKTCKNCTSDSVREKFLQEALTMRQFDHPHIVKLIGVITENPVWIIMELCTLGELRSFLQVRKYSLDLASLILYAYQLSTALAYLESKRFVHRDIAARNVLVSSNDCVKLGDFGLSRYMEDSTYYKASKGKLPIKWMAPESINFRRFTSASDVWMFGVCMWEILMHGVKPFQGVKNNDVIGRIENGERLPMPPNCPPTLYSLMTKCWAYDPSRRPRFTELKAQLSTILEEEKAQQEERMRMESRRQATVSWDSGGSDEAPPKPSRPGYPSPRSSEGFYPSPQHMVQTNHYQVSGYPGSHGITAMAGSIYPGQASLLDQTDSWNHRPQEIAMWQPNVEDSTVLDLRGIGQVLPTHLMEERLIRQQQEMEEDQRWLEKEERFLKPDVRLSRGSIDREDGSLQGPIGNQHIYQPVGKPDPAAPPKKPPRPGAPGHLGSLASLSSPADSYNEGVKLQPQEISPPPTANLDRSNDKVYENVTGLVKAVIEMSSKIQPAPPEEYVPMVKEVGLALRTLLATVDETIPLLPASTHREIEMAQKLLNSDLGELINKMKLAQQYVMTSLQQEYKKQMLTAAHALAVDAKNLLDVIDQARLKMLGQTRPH
Sequence of Fibroblast growth factor 2 (Homo sapiens) (P09038 whole entry, looked up): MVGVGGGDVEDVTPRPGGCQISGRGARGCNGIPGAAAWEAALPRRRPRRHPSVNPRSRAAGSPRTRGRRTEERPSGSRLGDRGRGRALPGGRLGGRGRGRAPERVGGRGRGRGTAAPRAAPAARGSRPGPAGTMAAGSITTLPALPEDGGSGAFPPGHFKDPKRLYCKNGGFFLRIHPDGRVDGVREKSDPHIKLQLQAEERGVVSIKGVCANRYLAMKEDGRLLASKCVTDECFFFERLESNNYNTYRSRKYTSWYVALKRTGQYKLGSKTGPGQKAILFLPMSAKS

Turning to `COc1ccc([Si](C)(C)[C@@H]2[C@@H](CC(=O)N3CCC[C@H]3CO)O[C@]3(C(=O)N(c4ccccc4)c4ccccc43)[C@H]2C)cc1`, the composite z-score in [1] was determined as 0.806; in [2], 1.22; in test [3], 0.472; in test [4], 0.94; in [5], 1.1; in [6] it was 0.642. Besides, the composite z-score in the test on Lefty1 came out at 1.01; in [8], 0.2; in test [10], 0.155; in [15] it was 0.578; in test [16], 0.0047; with Torsin-1A (Homo sapiens) [17], 0.491. The composite z-score came to 0.466 in the test with Torsin-1A (Homo sapiens) [18] and 1.53 in test [19]. In addition, the z-score was -0.228 in [7]; 0.659 (inactive) in test [9]; -4.58 (inactive) in [11]; 0.439 (inactive) in test [12]; -0.0815 (inactive) in test [13]; 0.334 (inactive) in [14].
As for `COc1ccc(CCNC(=O)[C@@]2(C)c3ccccc3C(=O)N(C(C)C)[C@H]2c2ccc(CO)cc2)cc1`, the composite z-score in [1] is 1.63; in test [2], 1.19; in test [3], -0.0743; in [4], 0.0931; in [5] it was 0.674; in test [6] it was 0.493. Besides, the composite z-score in the test with Lefty1 was 0.826; in [8], 0.544; in test [10] it was 0.435; in test [15] it was 0.454; in [16], -0.102; with Torsin-1A (Homo sapiens) [17], 0.0534. In addition, the composite z-score with Torsin-1A (Homo sapiens) [18] is -0.176; in test [19], 0.794. The z-score in test [7] was 0.537; in [9], -1.19 (inactive); in [11], -1.03 (inactive); in test [12] it was 1.08 (inactive); in test [13] it was 0.827 (inactive); in [14] it was 0.727 (inactive).
With `O=C(c1ccccc1)N1Cc2ccccc2C[C@@]2(COC(c3ccc(OCCCO)cc3)=N2)C1=O`, the composite z-score amounted to 2.32 in [1]; 1.23 in test [2]; 0.242 in [3]; 0.905 in [4]; 1.34 in test [5]; 1.45 in [6]. Moreover, the composite z-score came out at 0.663 in the test on Lefty1; 0.71 in test [8]; 0.406 in test [10]; 0.298 in [15]; 0.167 in test [16]; 0.655 with Torsin-1A (Homo sapiens) [17]. For the same compound, the composite z-score with Torsin-1A (Homo sapiens) [18] was found to be 0.787; in test [19], 1.33. Moreover, the z-score was 0.604 in test [7]; -1.31 (inactive) in [9]; -1.71 (inactive) in [11]; -0.0668 (inactive) in [12]; 2.72 (inactive) in test [13]; -0.152 (inactive) in test [14].
As for `COc1cc(NN2C(C(O)c3ccco3)C=CC3C(=O)N(c4ccccc4)C(=O)C32)cc(OC)c1OC` (stereo not given), the composite z-score in test [1] was 0.284; in [2], 1.06; in test [3] it was 0.21; in test [4] it was -0.0129; in test [5], 0.363; in [6] it was -0.132. Also, the composite z-score is 0.199 with Lefty1; 0.0464 in test [8]; -0.286 in test [10]; 0.0123 in [15]; -0.153 in test [16]; -0.967 with Torsin-1A (Homo sapiens) [17]. Also, the composite z-score is 0.594 with Torsin-1A (Homo sapiens) [18] and 0.179 in test [19]. Also, the z-score in [7] was -0.16; in test [9] it was -2.51 (inactive); in [11] it was -2.49 (inactive); in [12], -0.225 (inactive); in test [13], 0.0501 (inactive); in [14], -0.462 (inactive).
Consider `CCCCCN1CC=CC23O[C@@H]4/C=C\CCC(C)OC(=O)C4[C@H]2C(=O)N(C(C)CO)[C@@H]3C1=O` (stereo not given in full), for which the composite z-score in test [1] was -0.361; in test [2], -0.575; in [3] it was -0.521; in [4], -0.925; in test [5], 0.274; in [6], -0.556. Moreover, the composite z-score is 0.696 in the test on Lefty1; -0.721 in test [8]; -0.105 in test [10]; -0.659 in [15]; -0.0933 in [16]; -1.11 with Torsin-1A (Homo sapiens) [17]. The results for the composite z-score (in the test with Torsin-1A (Homo sapiens) [18]; in test [19]) were -0.742 and 1.09, respectively. In addition, the z-score in test [7] was 0.157; in [9], -0.078 (inactive); in [11] it was 0.28 (inactive); in test [12], -0.818 (inactive); in [13] it was -1.17 (inactive); in test [14], -0.672 (inactive).

The values above are taken from PubChem BioAssay.
